# Hits are enriched below; roughly 9.2% of the tested compounds scored in any of these assays.
# ELG1 genotox: induces genotoxicity in HEK293T cells with luciferase-tagged ELG1; HEK293T ELG1-luciferase reporter, luminescence, 16 h; actives 1.3% (n = 330,000); Potency, µM (series often up to 46 µM), without a hit: at the highest dose activity change, positive = activation, most hits filed as activators; also: % of control where 0% means no effect; nearly all actives have a fitted effect of over 60% in size
#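 16 hr compound incubation (37 °C, 5% CO2) of HEK293T cells carrying luciferase-tagged ELG1; luciferase then measured by ONE-Glo luminescence after 30 min at RT.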
# Rab9 prom act: Rab9 promoter activation; Huh7 Rab9 promoter-luciferase reporter, luminescence, 24 h; Potency, µM (highest dose often 9.22 µM), for the others: at the highest dose activation, negative = inhibition, most hits filed as activators; actives 2.8% (n = 320,000); AID 485297; also: % of control where 0% means no effect; nearly all actives have a fitted effect of over 60% in size
#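 Huh7 reporter line, Rab9 promoter upstream of luciferase. Compound exposure 24 h at 37 °C in reduced-serum medium with 10% FBS. Read-out: luminescence.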
# ELG1 repair inh: inhibitors of ELG1-dependent DNA repair in HEK293T cells. HEK293T ELG1-luciferase reporter, luminescence, 16 h; DNA damage induced by 5-fluorouridine. Potency, µM (doses to about 46.1 µM), for the others: at the highest dose activity change, negative = inhibition, hits mostly inhibitors. actives 2.3% (n = 330,000). AID 504467; also: % is scaled to controls: 0 for no effect and ±100 for the full control effect; nearly all actives have a fitted effect of over 55% in size
#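 Overnight (16 hr) co-exposure of 2,000 cells/well to 5-fluorouridine and compound at 37 °C preceded detection. Luciferase was quantified via ONE-Glo luminescence; loss of signal denotes inhibition.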
# SMN2 splice enh: increases expression of the SMN2 splice variant; HEK293 SMN2-luciferase splicing reporter, luminescence, 30-36 h; actives 2.8% (n = 210,000); Potency, µM (highest dose often 46.1 µM), inactives show top-dose activity change, positive = activation, usual class: activators; AID 1458; also: % of control where 0% means no effect; nearly all actives have a fitted effect of over 55% in size
#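 qHTS luciferase splicing reporter: luminescence rises when SMN2 exon 7 is included in transfected HEK293 cells. Compound exposure lasted 30-36 h at 37C, with 4.5 mM final sodium butyrate as control, followed by a ONE-Glo read.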
# NPC1 promoter act: NPC1 promoter activation. AID 485313. Huh7 NPC1 promoter luciferase reporter, 24 h. actives 2.4% (n = 320,000). Potency, µM (top dose mostly 9.22 µM), for the others: at the top dose activation, hits mostly activators; also: % of control where 0% means no effect; nearly all actives have a fitted effect of over 60% in size
#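 Quantitative HTS used a cell-based reporter: Huh7 cells stably bearing the NPC1 promoter upstream of luciferase were treated with compounds for 24 h, and promoter activation was read as luminescence.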
# FLuc counter: counter-screen for miR-21 project: firefly luciferase inhibitors or activators; P08659; purified FLuc, Km substrates, luminescence inhibition; Potency, µM (highest dose often 57.5 µM), without a hit: top-dose activity change, negative = inhibition, usual class: inhibitors; actives 6.9% (n = 360,000); AID 588342;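 also: plate controls were vehicle for no effect and reference inhibitor for full effect; nearly all actives have a fitted effect of over 55% in size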
# Target sequence (P08659 whole entry, looked up): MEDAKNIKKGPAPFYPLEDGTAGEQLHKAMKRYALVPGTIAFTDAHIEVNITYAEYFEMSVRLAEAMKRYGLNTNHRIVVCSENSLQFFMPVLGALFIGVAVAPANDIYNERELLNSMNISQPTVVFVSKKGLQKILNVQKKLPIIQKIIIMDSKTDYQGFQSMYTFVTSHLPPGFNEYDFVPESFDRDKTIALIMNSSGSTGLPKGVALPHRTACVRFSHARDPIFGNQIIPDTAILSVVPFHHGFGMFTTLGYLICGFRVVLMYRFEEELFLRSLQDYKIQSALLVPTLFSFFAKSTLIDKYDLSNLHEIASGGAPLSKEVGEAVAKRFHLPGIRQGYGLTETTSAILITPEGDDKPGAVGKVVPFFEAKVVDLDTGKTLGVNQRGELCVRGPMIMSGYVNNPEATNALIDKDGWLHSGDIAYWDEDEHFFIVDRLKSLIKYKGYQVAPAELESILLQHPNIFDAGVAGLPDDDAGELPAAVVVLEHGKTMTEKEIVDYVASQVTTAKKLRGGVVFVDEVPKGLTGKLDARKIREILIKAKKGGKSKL
#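 Biochemical qHTS of compounds, final roughly 60 µM downward over six points, against 10 nM purified firefly luciferase using Km concentrations of substrates (10 uM D-luciferin, 10 uM ATP) in Tris acetate pH 7.5 buffer; luminescence output.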
# Starred values were filed as active, the others as inactive; ? = inconclusive; / = no result shown; [ ] = dose if it differs, or a comment. Calls follow the shape of the dose curve; as a rule, active = well fitted curve in the direction sought with a large enough effect; inconclusive = small, poorly fitted or top-dose-only effect, or another doubt; inactive = no such curve, though single readings can be large; an effect the other way counts as inactive or inconclusive. Potency is read from the fitted curve at half-maximal effect.
SMILES,ELG1 genotox,Rab9 prom act,ELG1 repair inh,SMN2 splice enh,NPC1 promoter act,FLuc counter
COc1ccc(C(C(=O)NC2CCCC2)N(C(=O)Cc2cccs2)C2CC2)cc1OC (stereo not given),11%,2%,10%,/,-10%,3%
Cc1nc2cc(-c3cccc(Cl)c3)nn2c(N2CCN(C(=O)c3ccco3)CC2)c1C,0%,3%,?,-5%,-2%,17µM*
CCOc1ccccc1Nc1ccc2cc(S(=O)(=O)N3CCCCC3)ccc2n1,/,/,/,/,/,-2%
O=C(NNS(=O)(=O)c1cccc(Cl)c1)c1cc(-c2ccc(F)cc2)nc2ccccc12,-3%,-6%,0%,0%,-2%,19µM*
Cc1cc(C(=O)NC2CCCCC2)c(C)o1,3%,0%,?,/,7%,-12%
COc1ccc(NC(=O)Nc2ccccc2SC)cc1,?,?,?,13µM*,?,11µM*
O=C(O)c1cc(-c2ccc(Br)s2)nc2ccccc12,9%,26%,?,/,18%,8.5µM*
COc1ccccc1C/C(N)=N/OC(=O)COc1ccccc1C,/,3%,/,/,1%,-11%
COc1ccc(C(=O)N/N=C/c2ccccc2OC(=O)c2ccccc2)cc1,21µM*,-8%,?,/,?,?
O=C(CCC1N=C2c3ccccc3N=C(SCc3ccc(F)cc3)N2C1=O)NCCc1ccccc1 (stereo not given),/,/,/,/,/,2%
CC[C@]12CCCN3CCc4c(n(c5ccccc45)C(=O)C1)[C@@H]32,4%,-14%,-15%,/,-19%,-2%
S=C(Nc1ccc(Cl)cc1)c1nc2ccccc2[nH]1,10%,1.8µM*,?,14µM*,3.2µM*,3.8µM*
CCOc1ccc(N2Nc3n[nH]c(N)c3N2)cc1,?,?,?,?,?,19µM*
COc1cccc(NC(=O)c2ccc(NC(=O)C(C)(C)C)cc2)c1,14%,?,?,13µM*,?,9.5µM*
CCOc1ccc(OCCOC(=O)C2CCN(S(=O)(=O)c3ccc(C)c(C)c3)CC2)cc1,2%,2%,-2%,/,10%,4%
Cc1ccc(C)c(OCc2cc(C(=O)N3CC[C@H](O)C3)no2)c1,?,2.5µM*,?,/,30%,12µM*
O=[N+]([O-])c1cccc(/C=N/Nc2nccnc2Cl)c1,?,2µM*,?,?,2.8µM*,12µM*
CN(Cc1cccs1)C(=O)c1ccc(Cl)c(S(=O)(=O)N2CCCCCC2)c1,-5%,/,21µM*,/,/,/
Cc1ccc(NC(=O)c2cccc(NC(=O)/C=C/c3ccco3)c2)cc1C,0%,3.2µM*,?,18µM*,?,1.9µM*
O=C(c1ccccc1)N1CCc2cc(CNS(=O)(=O)c3ccc(Cl)s3)ccc21,/,/,/,/,/,0%
Cc1cc(C)cc(NC(=O)COC(=O)CCCNC(=O)c2ccc(Cl)cc2)c1,-1%,-5%,17%,16%,0%,12µM*
Cc1c(C(=O)Nc2ccc(C(=O)O)cc2)nnn1-c1ccccc1,/,/,/,/,/,0.27µM*
Fc1ccc(-c2cc3nc(-c4ccccc4)cc(N4CCOCC4)n3n2)cc1,-6%,-1%,?,1%,-3%,-1%
COc1ccc(N2C(=O)CCC2(C#N)c2ccc(Br)cc2)cc1 (stereo not given),4%,-2%,1%,-4%,1%,1%
CCCCCCc1cc2cc(C(N)=O)c(=N)oc2cc1O,-8%,-1%,?,-2%,2%,17µM*
SMILES,ELG1 genotox,Rab9 prom act,ELG1 repair inh,SMN2 splice enh,NPC1 promoter act,FLuc counter
CCOc1ccc(-n2cc(-c3ccccc3)c3c(N4CCC(C)CC4)ncnc32)cc1,/,/,/,/,/,-9%
Cc1ccc(C(=O)Nc2ccccc2C(=O)NCC2CCCO2)cc1 (stereo not given),-2%,9%,?,/,-14%,15µM*
CCc1ccccc1NC(=O)Cn1c(=O)n(Cc2ccc(OC)cc2)c(=O)c2oc3ccccc3c21,/,/,/,/,/,1%
CCOc1ccc(CNC(=O)c2cnc3c(C)cccn3c2=O)cc1,/,/,/,/,/,1%
COC(=O)c1ccccc1NC(=O)c1ncoc1-c1ccco1,/,/,/,/,/,-4%
Clc1ccc2scc(CN3CCCCC3)c2c1,-1%,-4%,-1%,-3%,-1%,4%
Cc1ccc(NS(=O)(=O)c2cc(C(=O)Nc3cccc([N+](=O)[O-])c3)ccc2C)cc1,-7%,-3%,?,/,-5%,6%
Cc1ccc2oc3nc(C)c(C(=O)O)cc3c(=O)c2c1,24%,2.2µM*,?,5.6µM*,2.8µM*,13µM*
Fc1ccc(/C=N/NC(=S)Nc2cccnc2)cc1F,-2%,2%,?,-11%,7%,-3%
COc1ccc(/C=C2\SC(=O)N(CC(=O)NCCCn3ccnc3)C2=O)cc1,13%,29%,?,/,27%,9.5µM*
COc1cccc(C(=O)Oc2ccc3ccc(=O)oc3c2)c1,3%,1%,9%,/,-6%,5.4µM*
COc1cc(C2NC(=O)N(C)C(C)=C2C(=O)OCc2ccccc2)cc(Br)c1O (stereo not given),0%,0%,-5%,/,-1%,2%
CCn1c(SCC(=O)Nc2nccs2)nnc1-c1ccc(C)cc1,-3%,1%,-8%,-4%,-2%,-6%
O=C(/C=C/c1ccc(Cl)cc1)Nc1ccc(N2CCCCC2)cc1,1%,-13%,6%,-10%,3%,-3%
CCc1nnc(NC(=O)c2ccc3ncsc3c2)s1,?,?,?,/,?,24µM*
Cc1cc(C)c2c(N)c(C(=O)Nc3nccs3)sc2n1,0.33µM*,1µM*,?,?,?,0.34µM*
Cc1ccccc1NC(=O)CSC1=Nc2ccccc2C2=NC(CCC(=O)NCc3ccccc3)C(=O)N12 (stereo not given),/,/,/,4%,/,-6%
O=C(NCc1ccc(F)cc1)c1ccc2oc(=O)n(Cc3ccccc3)c2c1,/,/,/,/,/,-1%
CSc1cccc(NS(=O)(=O)c2cccs2)c1,-4%,1%,5%,13%,1%,2%
CSc1ncc(-c2ccccc2)cn1,4%,22%,14%,-9%,2%,?
FC(F)(F)c1cnc(-c2cnc(-c3cccnc3)nc2)c(Cl)c1,?,4µM*,?,13µM*,2.5µM*,?
Nc1nc(NCCO)nc(N2CCCCCC2)c1[N+](=O)[O-],-3%,16%,-2%,/,-5%,-2%

# Assay outcomes (PubChem)
